From PubChem BioAssay AID1159580 (chemical genetic matrix, 2015)
Where “and” joins values, the source holds several entries; their conditions need not be identical. Identical values can stand only once. Screen size: about 5,500 compounds; about 2,000 (36%) were called active. Inconclusive results (about 18%) are left out. No stated cut-off is given here; in the data, active means normalized growth mostly below about 0.91 (no sharp cut-off); inconclusive means no clear call, values can overlap the other calls; inactive means mostly above about 0.92. This is one part of the list.

Test: chemical genetic growth profiling, strain panel (AID 1159580);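 further: tested at 20 µM; growth read once vehicle control cultures reached saturation at 30 °C; 1 = growth at the plate median or of vehicle wells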
Conditions: growth OD

Measured: normalized growth

CN(C)CCCN1c2ccccc2Sc2ccccc21
inactive: S. cerevisiae deletion strains, locus YJR075W, strain HOC1, stronger effect = lower value 0.995 and 1 | S. cerevisiae deletion strains, locus YKL009W, strain mrt4, stronger effect = lower value 1.02 | S. cerevisiae deletion strains, locus YKL068W, stronger effect = lower value 1.01 | S. cerevisiae deletion strains, locus YKL085W, strain MDH1 (second series), stronger effect = lower value 1 | S. cerevisiae deletion strains, locus YKL085W, strain MDH1, stronger effect = lower value 1 | S. cerevisiae deletion strains, locus YKL160W, strain elf1, stronger effect = lower value 1.04 | S. cerevisiae deletion strains, locus YKL190W, strain CNB1, stronger effect = lower value 1 | S. cerevisiae deletion strains, locus YKR001C, strain vps1, stronger effect = lower value 1.02 | S. cerevisiae deletion strains, locus YKR026C, strain gcn3, stronger effect = lower value 0.989 | S. cerevisiae deletion strains, locus YKR091W, strain srl3, stronger effect = lower value 0.984 | S. cerevisiae deletion strains, locus YLL001W, strain dnm1, stronger effect = lower value 0.978 | S. cerevisiae deletion strains, locus YLL026W, stronger effect = lower value 0.98 | S. cerevisiae deletion strains, locus YLL041C, strain sdh2, stronger effect = lower value 0.99 | S. cerevisiae deletion strains, locus YLR027C, strain aat2, stronger effect = lower value 0.999 | S. cerevisiae deletion strains, locus YLR039C, strain RIC1, stronger effect = lower value 1.19 | S. cerevisiae deletion strains, locus YLR058C, strain SHM2, stronger effect = lower value 1 | S. cerevisiae deletion strains, locus YLR102C, strain apc9, stronger effect = lower value 1.01 | S. cerevisiae deletion strains, locus YLR113W, strain HOG1, stronger effect = lower value 1.01 | S. cerevisiae deletion strains, locus YLR221C, strain rsa3, stronger effect = lower value 0.992 | S. cerevisiae deletion strains, locus YLR258W, strain gsy2, stronger effect = lower value 0.983 | S. cerevisiae deletion strains, locus YLR262C, strain YPT6 (second series), stronger effect = lower value 1.01 | S. cerevisiae deletion strains, locus YLR262C, strain YPT6, stronger effect = lower value 1.23 | S. cerevisiae deletion strains, locus YLR268W, strain sec22, stronger effect = lower value 1.01 | S. cerevisiae deletion strains, locus YLR320W, strain mms22, stronger effect = lower value 0.996 | S. cerevisiae deletion strains, locus YLR330W, strain CHS5, stronger effect = lower value 1.01 | S. cerevisiae deletion strains, locus YLR342W, strain FKS1 (second series), stronger effect = lower value 0.99 | S. cerevisiae deletion strains, locus YLR342W, strain FKS1, stronger effect = lower value 0.977 | S. cerevisiae deletion strains, locus YLR357W, strain rsc2, stronger effect = lower value 0.989 | S. cerevisiae deletion strains, locus YLR370C, strain arc18, stronger effect = lower value 1 | S. cerevisiae deletion strains, locus YLR371W, strain rom2, stronger effect = lower value 1.01 | S. cerevisiae deletion strains, locus YLR384C, strain iki3, stronger effect = lower value 0.997 | S. cerevisiae deletion strains, locus YLR418C, strain cdc73, stronger effect = lower value 0.988 | S. cerevisiae deletion strains, locus YML016C, strain PPZ1, stronger effect = lower value 1.01 | S. cerevisiae deletion strains, locus YML032C, strain rad52, stronger effect = lower value 1.01 | S. cerevisiae deletion strains, locus YML120C, strain ndi1, stronger effect = lower value 0.99 | S. cerevisiae deletion strains, locus YML124C, strain tub3, stronger effect = lower value 1.01 | S. cerevisiae deletion strains, locus YMR058W, strain fet3, stronger effect = lower value 0.982 | S. cerevisiae deletion strains, locus YMR078C, strain ctf18, stronger effect = lower value 1.01 | S. cerevisiae deletion strains, locus YMR125W, strain sto1, stronger effect = lower value 0.947 | S. cerevisiae deletion strains, locus YMR129W, stronger effect = lower value 1 | S. cerevisiae deletion strains, locus YMR205C, strain PFK2, stronger effect = lower value 1 | S. cerevisiae deletion strains, locus YMR223W, strain ubp8, stronger effect = lower value 0.999 | S. cerevisiae deletion strains, locus YMR231W, strain pep5, stronger effect = lower value 0.986 | S. cerevisiae deletion strains, locus YMR263W, strain SAP30, stronger effect = lower value 0.999 and 0.981 | S. cerevisiae deletion strains, locus YMR307W, strain GAS1, stronger effect = lower value 1.03 and 1.02 | S. cerevisiae deletion strains, locus YNL067W, strain RPL9B, stronger effect = lower value 0.988 | S. cerevisiae deletion strains, locus YNL071W, strain lat1, stronger effect = lower value 0.996 | S. cerevisiae deletion strains, locus YNL128W, strain TEP1, stronger effect = lower value 1.01 and 0.994 | S. cerevisiae deletion strains, locus YNL153C, strain GIM3, stronger effect = lower value 1.09 | S. cerevisiae deletion strains, locus YNL175C, strain NOP13, stronger effect = lower value 0.983 | S. cerevisiae deletion strains, locus YNL183C, strain NPR1, stronger effect = lower value 0.965 | S. cerevisiae deletion strains, locus YNL209W, strain ssb2, stronger effect = lower value 0.971 | S. cerevisiae deletion strains, locus YNL224C, strain SQS1, stronger effect = lower value 1.01 | S. cerevisiae deletion strains, locus YNL233W, strain BNI4, stronger effect = lower value 1.01 | S. cerevisiae deletion strains, locus YNL248C, strain rpa49, stronger effect = lower value 0.976 | S. cerevisiae deletion strains, locus YNL250W, strain rad50, stronger effect = lower value 1.01 | S. cerevisiae deletion strains, locus YNL271C, strain bni1, stronger effect = lower value 1.01 | S. cerevisiae deletion strains, locus YNL298W, strain CLA4, stronger effect = lower value 1 | S. cerevisiae deletion strains, locus YNL307C, strain MCK1, stronger effect = lower value 1.02 | S. cerevisiae deletion strains, locus YNL322C, strain KRE1 (second series), stronger effect = lower value 1.01 | S. cerevisiae deletion strains, locus YNL322C, strain KRE1, stronger effect = lower value 1 and 0.958 | S. cerevisiae deletion strains, locus YNR049C, strain mso1, stronger effect = lower value 0.996 | S. cerevisiae deletion strains, locus YNR052C, strain pop2, stronger effect = lower value 1.01 | S. cerevisiae deletion strains, locus YOL006C, strain TOP1, stronger effect = lower value 0.983 | S. cerevisiae deletion strains, locus YOL012C, strain htz1 0.964 | S. cerevisiae deletion strains, locus YOL147C, strain pex11, stronger effect = lower value 1.01 | S. cerevisiae deletion strains, locus YOR001W, strain rrp6, stronger effect = lower value 0.96 | S. cerevisiae deletion strains, locus YOR061W, strain CKA2, stronger effect = lower value 1.01 | S. cerevisiae deletion strains, locus YOR069W, strain VPS5, stronger effect = lower value 0.995 | S. cerevisiae deletion strains, locus YOR070C, strain gyp1, stronger effect = lower value 0.986 | S. cerevisiae deletion strains, locus YOR080W, strain dia2, stronger effect = lower value 1.01 | S. cerevisiae deletion strains, locus YOR083W, strain WHI5 (second series), stronger effect = lower value 0.98 | S. cerevisiae deletion strains, locus YOR083W, strain WHI5, stronger effect = lower value 0.971 | S. cerevisiae deletion strains, locus YOR106W, strain vam3, stronger effect = lower value 0.968 | S. cerevisiae deletion strains, locus YOR136W, strain idh2, stronger effect = lower value 1.02 | S. cerevisiae deletion strains, locus YOR144C, strain elg1, stronger effect = lower value 1.01 | S. cerevisiae deletion strains, locus YOR184W, strain ser1, stronger effect = lower value 1.08 | S. cerevisiae deletion strains, locus YOR231W, strain MKK1, stronger effect = lower value 0.986 | S. cerevisiae deletion strains, locus YOR265W, strain rbl2, stronger effect = lower value 1 | S. cerevisiae deletion strains, locus YOR270C, strain vph1, stronger effect = lower value 0.898 | S. cerevisiae deletion strains, locus YOR290C, strain snf2, stronger effect = lower value 1.01 | S. cerevisiae deletion strains, locus YOR316C, strain cot1, stronger effect = lower value 1.02 | S. cerevisiae deletion strains, locus YPL051W, strain arl3, stronger effect = lower value 1 | S. cerevisiae deletion strains, locus YPL055C, strain LGE1, stronger effect = lower value 1.01 | S. cerevisiae deletion strains, locus YPL078C, strain atp4, stronger effect = lower value 1.01 | S. cerevisiae deletion strains, locus YPL106C, strain sse1, stronger effect = lower value 0.999 | S. cerevisiae deletion strains, locus YPL240C, strain hsp82, stronger effect = lower value 0.985 | S. cerevisiae deletion strains, locus YPL241C, strain CIN2, stronger effect = lower value 0.999 | S. cerevisiae deletion strains, locus YPL256C, strain CLN2, stronger effect = lower value 1.01 | S. cerevisiae deletion strains, locus YPR119W, strain clb2, stronger effect = lower value 1 | S. cerevisiae deletion strains, locus YPR141C, strain kar3, stronger effect = lower value 1.01 | S. cerevisiae deletion strains, locus YPR163C, strain tif3, stronger effect = lower value 1.01 | S. cerevisiae deletion strains, locus YPR167C, strain met16, stronger effect = lower value 1.01 | S. cerevisiae deletion strains, strain wtn01, stronger effect = lower value 1.02 | S. cerevisiae strains, strain wild type, stronger effect = lower value 0.992
